In all, about 230,000 compounds went through this assay and about 1,500 (0.65%) were called active.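 How the source made its calls: active means pattern-corrected inhibition of lipid staining of at least 50% with the nuclear-stain viability signal not falling by more than 50%; inactive means the rest, inconclusive results apart.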 This excerpt belongs to a sample that is enriched for actives.
Assay: inhibitors of triacylglycerol accumulation, primary screen, cell-based, uHTS, fluorescence, H9c2 (AID 651582);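 on inhibition: 0% = DMSO wells and 100% = triacsin C control wells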
Details: H9c2 cells, Nile Red lipid (TAG) fluorescence, at 12.5 µM, cells loaded with 200 µM oleic acid; DAPI nuclei signal change (viability), lower = more cytotoxic: measured here: DAPI nuclei count viability; inhibition: stronger effect = higher value

Compound | DAPI nuclei signal change (viability), lower = more cytotoxic [%] | inhibition
O=C1c2ccccc2C(=O)c2c1cccc2N1CCN(C/C=C/c2ccccc2)CC1 | 3.54 | 59.1% (active)
O=C(Nc1ccccc1)Oc1cccc2cccnc12 | -22.4 | 63.4% (active)
CCN1C(=O)/C(=C\N2CCOCC2)SC1=S | 1.56 | 1.92% (inactive)
CC(=O)c1ccc(Oc2cc(C)nc(-n3nc(C)cc3C)n2)cc1 | -32.4 | 61.3% (active)
Cc1cc(N2CCN(c3ccccc3)CC2)nc(N2CCOCC2)n1 | -3.71 | 14.3% (inactive)
O=C(CN1C(=O)NC2(CCCCCC2)C1=O)NCc1ccc(F)cc1 | 0.843 | -2.12% (inactive)
CCc1nc2c(OCc3ccc(F)c(F)c3)cccn2c1N(C)C(=O)c1ccco1 | -19.3 | 7.19% (inactive)
CCN(C(=O)COC(=O)c1cc(S(=O)(=O)N2CCc3ccccc32)ccc1OC)C1CCS(=O)(=O)C1 (stereo not given) | -4.55 | 3.02% (inactive)
COc1ccc2sc(-c3ccc(N(C)C)cc3)c(-c3ccc4cc[nH]c4c3)c2c1 | 224 | 24.3% (inactive)
C=CCOC(=O)N1CCC2CC1c1cc(-c3ccc(OC)cc3)ccc12 (stereo not given) | 8.41 | -34.5% (inactive)
Cc1cccc(NC(=O)c2cccc(C(F)(F)F)c2)c1 | -13.3 | -0.148% (inactive)
c1ccc(Cn2nnc3c(NCC4CC4)ncnc32)cc1 | -8.3 | 23.9% (inactive)
CC1(C(=O)NCc2ccc(F)c(F)c2)Cc2c(-c3ccc4c(c3)OCO4)ccnc2O1 (stereo not given) | -30.3 | 36.2% (inactive)
O=C(OCCN1C(=O)c2ccccc2C1=O)[C@@H]1CC(O)CN1S(=O)(=O)c1ccccc1[N+](=O)[O-] (stereo not given in full) | -0.22 | -9.02% (inactive)
Cc1cccc(NC(=O)CN2C(=O)c3ccccc3C2=O)c1C | 2.88 | -5.58% (inactive)
O=C(CCc1ccc(S(=O)(=O)N2CCOCC2)cc1)OCC(=O)c1ccc(Br)cc1 | 5.4 | -35.9% (inactive)
NC(=O)CSc1nnc(-c2cccc(S(=O)(=O)N3CCOCC3)c2)o1 | 2.86 | 9.91% (inactive)
Cn1cncc1C#Cc1c(-c2ccsc2)sc2ccccc12 | 7.19 | -0.161% (inactive)
Cn1nccc1NC(=O)Nc1ccc(OC(F)(F)F)cc1 | 0.761 | -19.5% (inactive)
Cc1cccc(N2CCN(c3ccc(NC(=O)/C=C\C(=O)O)cc3)CC2)c1 | 1.52 | 7.15% (inactive)
